Reference: PubChem BioAssay AID777 (Sanford-Burnham Center for Chemical Genomics, 2007)
In all, about 96,000 compounds went through this assay and about 19,000 (20%) were called active. These entries were drawn from the full list. Values without a mark were called inactive.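 How the source made its calls: active means blocking of liver enzyme CYP2C9 beyond about 50% at 5 µM (limit read from the data); inactive means the rest.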

What follows are compounds tested against Cytochrome P450 2C9 (Homo sapiens) (UniProt P11712) (assay: blockers of cytochrome P450 2C9 activity – biochemical, luminescence, ADME assay, primary screen (AID 777)). Conditions: CYP2C9 Supersomes, luciferin-H conversion, at 5 µM, stronger effect = higher value.
Sequence of Cytochrome P450 2C9 (Homo sapiens) (P11712 whole entry, looked up): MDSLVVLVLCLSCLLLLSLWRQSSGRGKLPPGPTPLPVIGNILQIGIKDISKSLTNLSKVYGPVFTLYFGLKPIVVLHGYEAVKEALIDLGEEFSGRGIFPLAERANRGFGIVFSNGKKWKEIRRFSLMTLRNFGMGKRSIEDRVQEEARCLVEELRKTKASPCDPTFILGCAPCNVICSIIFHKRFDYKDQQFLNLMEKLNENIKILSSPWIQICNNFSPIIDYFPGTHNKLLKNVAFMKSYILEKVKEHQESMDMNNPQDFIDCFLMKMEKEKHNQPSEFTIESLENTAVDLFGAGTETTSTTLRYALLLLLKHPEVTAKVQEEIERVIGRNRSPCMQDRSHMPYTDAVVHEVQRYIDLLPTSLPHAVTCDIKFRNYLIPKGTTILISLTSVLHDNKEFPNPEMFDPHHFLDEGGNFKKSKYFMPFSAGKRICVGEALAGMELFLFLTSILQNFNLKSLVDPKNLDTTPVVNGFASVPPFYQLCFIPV

Structure (SMILES)	inhibition
CC(C)(CCl)C(=O)Nc1ccc(Sc2ccc(F)cc2)cc1	84.9% (active)
Cc1ccccc1NC(=O)Cc1nnc(SCC(=O)N2CCN(c3ccccc3)CC2)n1C	13.3%
N#CC1=C(N)Oc2cc(O)ccc2C1C1CCCCC1 (configuration not stated)	44.8%
Nc1ccc(Oc2ccc(Cl)cc2)cc1	22.5%
CC(=O)c1ccc(OCCN2CCOCC2)cc1	9.9%
Cn1c(SCc2nc3ccccc3s2)nnc1-c1ccc2c(c1)OCO2	8.2%
CC1=C(C(=O)Nc2ccccc2)C(c2ccco2)C(C#N)=C(SCC(N)=O)N1 (configuration not stated)	5.8%
C=C(C)Cn1c(SCC(=O)NCc2ccco2)nc2sc3c(c2c1=O)CCC3	34.6%
COCCNC(=O)C(c1ccc(C)o1)N(Cc1cccs1)C(=O)c1snc(C(N)=O)c1N (configuration not stated)	3.7%
COc1ccccc1N1CCN(Cc2nnnn2CCc2ccccc2)CC1	75% (active)
C=CCn1c(SCC(=O)c2c(N)n(C)c(=O)n(C)c2=O)nc2sc(CC)cc2c1=O	38.3%
Cc1noc(NS(=O)(=O)c2ccc(NC(=O)C34CCC(CC3)C4)cc2)c1C	0.8%
CCc1ccc(NC(=O)CS(=O)CC(=O)NCCCc2ccccc2)cc1 (configuration not stated)	38.5%
Cc1[nH]c2ccc(S(N)(=O)=O)cc2c1C	-42.1%
COc1ccc(NC(=O)Cn2c(-c3ccc(OC)cc3)cn(-c3ccc(C)cc3)c2=O)cc1	10%
O=c1cc(N2CCN(Cc3ccccc3)CC2)c(-c2ccccc2)n[nH]1	13.5%
COc1ccccc1NC(=O)CSc1nnc(Cn2nnc(-c3ccccc3)n2)n1-c1ccccc1	40.2%
O=C(CCc1ccccc1)Nc1ccc(NC(=O)C2CC2)nc1	25.9%
Cc1nn(CC(=O)Nc2nc3ccccc3s2)c(C)c1[N+](=O)[O-]	89.2% (active)
FC(F)(F)c1cccc(NC(=S)Nc2cccc(Cl)c2)c1	-83%
CCOc1ccc(N(CC(=O)NCc2ccc(OC)cc2)S(=O)(=O)c2c(C)noc2C)cc1	3.9%

Structure (SMILES)	inhibition
CCOC(=O)N1CCN(CC(=O)c2c(C)[nH]c3ccccc23)CC1	-60.1%
CCCCOc1ccc(NC(=O)CSCC(=O)OCC)cc1	0.4%
CCC(C)(C)n1nnnc1C(c1cccs1)N1CCN(c2nc3ccccc3s2)CC1 (configuration not stated)	71% (active)
COc1cc2[nH]c(=S)n(CCN3CCCCC3C)c(=O)c2cc1OC (configuration not stated)	23.6%
CCCCCCC(=O)Nc1nc(C)c(-c2csc(Nc3cc(Cl)ccc3OC)n2)s1	14.8%
CCCCN(C)C(=O)c1ccc2c(c1)N(CC)C(=O)c1ccccc1S2(=O)=O	72.4% (active)
Nc1nonc1C(=O)NCCc1ccccc1	-8.7%
CC/C(=N\O)C(C)(C)/[N+]([O-])=C/c1ccc(Br)cc1	0.5%
Cc1nn(Cc2ccc(C(=O)N3N=C(C(F)F)CC3(O)C(F)F)cc2)c(C)c1[N+](=O)[O-] (configuration not stated)	25.2%
CCOC(=O)C1Cn2c(nc3c(c2=O)C(C)(CC)Cc2ccccc2-3)S1 (configuration not stated)	94.8% (active)
Cc1ccnc(N2C(=O)c3ccccc3C2Nc2ccc3c(c2)OCCO3)c1 (configuration not stated)	71% (active)
O=C(CN1CCCCCC1)Nc1ccc(Br)cc1Br	16.5%
CCc1ccc(NC(=O)CSc2nc3ccccc3c(=O)n2CCN2CCOCC2)cc1	47.5%
Cc1ccccc1N1C(=O)C2ON(c3ccccc3)C(c3ccncc3)C2C1=O (configuration not stated)	65.9% (active)
Cc1cc(=O)oc2ccc(OCC(=O)O)cc12	11.6%
COc1cc(OC)c(NC(=O)c2ccc(Br)o2)cc1Cl	38.8%
CCC(C)c1ccc(O)c(/C=N/O)c1 (configuration not stated)	13.7%
Cc1cc(C(=O)NCCCc2ccccc2)no1	2.4%
c1ccc(CSc2nnc(-c3ccco3)n2Cc2ccccc2)cc1	31.7%
CCOc1ccc2nc(NCCNS(=O)(=O)c3ccccc3)c(C#N)cc2c1	22.2%
CCc1c(O)nc(SCC(=O)N2CCCCC2)n(-c2ccccc2C)c1=O	4.6%

Structure (SMILES)	inhibition
CCOc1cc2[nH]c(=O)n(CCC(=O)NCc3ccc(OC)cc3)c(=O)c2cc1OCC	-2.1%
COC(=O)C(C(=O)Nc1cccc(C)n1)C1CCCCCC1 (configuration not stated)	33.3%
O=C(CN1C(=O)c2ccccc2S1(=O)=O)N1CCc2ccccc21	-5.2%
O=C(NCc1ccc2c(c1)OCO2)c1ccc2c(c1)C(=O)N(CC1CCCO1)C2=O (configuration not stated)	2.3%
Cc1cnc(NC(=O)CSc2nnc(C)s2)s1	8.4%
CCCc1nc2ccccc2c(C(=O)OCc2nnc(-c3cc(OC)c(OC)c(OC)c3)o2)c1CC	67.5% (active)
COC(=O)N1CN(C(=O)OC)CN(C(=O)OC)C1	-12.2%
O=c1cc(Cn2nnc(-c3ccc(Cl)cc3)n2)nc2sccn12	63.5% (active)
Cc1ccc2cc(CCNC(=O)c3c(-c4ccccc4Cl)noc3C)c(=O)[nH]c2c1	93.8% (active)
Cc1ccc2cc(C#N)c(SCC(=O)NCC3CCCO3)nc2c1C (configuration not stated)	-3.8%
CC(=O)c1nn(-c2cccc(Br)c2)cc1C(=O)c1cccc2ccccc12	-72%
O=C(O)C1C2C=CC(C2)C1C(=O)N1CCN(CCO)CC1 (configuration not stated)	10.3%
NS(=O)(=O)c1ccc(NS(=O)(=O)/C=C/c2ccccc2)cc1	47.3%
CC1CCCC(NC(=O)CSc2nccn2C)C1C (configuration not stated)	-4.4%
CC1CN(Cc2nc3c(c(=O)n(C)c(=O)n3C)n2Cc2cccc(Cl)c2)CC(C)O1 (configuration not stated)	28%
COc1ccc(/C(O)=C2/C(=O)C(=O)N(c3nc(C)c(C)s3)C2c2ccco2)cc1 (configuration not stated)	70.5% (active)
O=C(NCCN1CCN(Cc2ccccc2)CC1)c1cc2c(=O)[nH]c3ccccc3c2s1	31%
O=C(CN1CCN(c2ncc(C(F)(F)F)cc2Cl)CC1)Nc1ccc2c(c1)OCO2	8.6%
N#CC1=C(N)OC2=C(C(=O)CCC2)C1C1CC=CCC1 (configuration not stated)	37.1%
COc1ccc(-c2cc(C)nc3nc(N)nn23)cc1	-29.3%
